# Assay results as given in the supplement of paper PMC9337992.
# ± gives the standard deviation of the averaged measurements.
# Test system: MDAMB436
# Assay: cell proliferation (confluence) relative to DMSO control; higher = less growth inhibition
# Conditions: 5 uM; 6 d
# Description: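 Epigenetic chemical probe screen: 15 TNBC cell lines, 500 cells per well in 384-well plates, treated with 5 uM of each of 36 SGC probes for 6 d. Confluency was imaged by IncuCyte ZOOM and normalised to DMSO control wells. Four replicate wells per compound.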
row,SMILES,cell proliferation [%]
1,O=C(NC[C@H](O)CN1CCc2ccccc2C1)c1ccnc(NC2CCC2)c1,57.5 ± 18
2,Clc1cc2c(NC3CCCC3)nnc(-c3ccncc3)c2cc1Cl,93.5 ± 1.4
3,COc1cc(C#N)ccc1S(=O)(=O)Nc1ccc2c(c1)cc(C)c(=O)n2C,75.5 ± 5.1
4,Cn1cc(CCn2cnc(-c3cnn(C)c3)c2-c2ccc(C#N)cc2)cn1,83.2 ± 14
5,COc1ccccc1C(=O)Nc1cc2c(cc1N1CCCC1)n(C)c(=O)n2C,77 ± 3.6
6,O=C([C@@H](Cc1cccc(C(F)(F)F)c1)NS(=O)(=O)c1cc(F)c2c(c1)CCNC2)N1CCCC1,84.5 ± 12
7,COc1ccccc1S(=O)(=O)Nc1ccc2c(c1)CN(C)C(=O)N2,57 ± 5.5
8,CCCOc1ccn2c(C(C)=O)cc(-c3ccccc3S(C)(=O)=O)c2c1,81.7 ± 14
9,COc1ccc(CCc2nc3cc(-c4c(C)noc4C)ccc3n2C[C@H](C)N2CCOCC2)cc1Cl,57.3 ± 19
10,COc1cc(-c2cn(C)c(=O)c3cnccc23)c(OC)cc1CN(C)C,77.2 ± 7.8
11,CC(C)N(CCCNC(=O)Nc1ccc(C(C)(C)C)cc1)C[C@H]1O[C@@H](n2cc(Br)c3c(N)ncnc32)[C@H](O)[C@@H]1O,90.4 ± 6.8
12,CC(C)Oc1ccc(-c2c[nH]cc2CN(C)CCN)cc1,59.9 ± 20
13,CCOC(=O)CCNc1cc(N2CCc3ccccc3CC2)nc(-c2cccnc2)n1,94.2 ± 5.3
14,CCC(=O)N1CCOc2c(cc(-c3ccc(OC)c(OC)c3)cc2OC[C@H]2CCCN(C)C2)C1,72.3 ± 4.5
15,CCCc1cc(C)[nH]c(=O)c1CNC(=O)c1cc(-c2ccc(N3CCN(C(C)C)CC3)nc2)cc2c1cnn2C(C)C,71.1 ± 4.1
16,CCn1cc(-c2cccc(C(F)(F)F)c2)c2sc(C(=N)NC3CCS(=O)(=O)CC3)cc2c1=O,50.4 ± 30

row,SMILES,cell proliferation [%]
1,O=C(NCC(=O)N1CCCC1)Nc1ccc2cnccc2c1,79.4 ± 7.8
2,COc1c(C)cc(NC(=O)c2nn(Cc3ccc(F)cc3)c3c2CN(C(=O)c2ccc[nH]2)C[C@]3(C)C(N)=O)cc1C,69.4 ± 14
3,CCOC(=O)CCNc1cc(N2CCc3ccccc3CC2)nc(-c2ccccn2)n1,16.1 ± 3
4,CCN(C(=O)CO)[C@H]1CN(/C(=N\C#N)Nc2cccc(OC(F)F)c2)N=C1c1ccc(Cl)c(Cl)c1,93.5 ± 3.8
5,COc1cc2c(NC3CCN(C(C)C)CC3)nc(C3CCCCC3)nc2cc1OCCCN1CCCC1,99.08 ± 0.28
6,CCCc1cc(C)n(C)c(=O)c1CN(C)C(=O)c1cc(-c2ccc(N3CCN(C(C)C)CC3)nc2)cc2c1cnn2C(C)C,96.6 ± 3.2
7,CNCCN1CCC(OCc2ccccc2)CC1,76.5 ± 6.8
8,O=C(/C=C/N1C[C@H]2C[C@@H]1CN2c1ccccn1)c1ccccc1O,95.4 ± 3.6
9,Cc1cc(=O)n(C)c2cc(N3C(=O)CC[C@H](NS(=O)(=O)CC(C)C)[C@H]3c3ccc(Cl)cc3)ccc12,73.3 ± 14
10,CCCc1cc(C)[nH]c(=O)c1CNC(=O)c1cc(-c2ccnc(N3CCN(C)CC3)c2)cc2c1cnn2C(C)C,90.2 ± 6.6
11,Cc1nnc2c3ccccc3c(N[C@@H](C)[C@H](c3ccccc3)N(C)C)nn12 [L-moses],80.8 ± 11
12,CC[C@H](C)n1cc(C)c2c(C(=O)NCc3c(C)cc(C)[nH]c3=O)cc(-c3ccc(N4CCNCC4)nc3)cc21,89.7 ± 1.7
13,CC(C)Oc1ccc(-c2c[nH]cc2CN(C)CCO)cc1,84.9 ± 4.5
14,O=C(c1ccc(C(=O)N2CCC(N3CCCC3)CC2)c(Nc2ccccc2)c1)N1CCC(N2CCCC2)CC1,95.2 ± 2.8
15,CN(C)[C@H]1CN(C2CCc3cccc(F)c32)C[C@@H]1c1ccc(N2CCN(S(C)(=O)=O)CC2)cc1 (some centres not stated),93.7 ± 2.8
16,COc1cc2c(cc1OCCCN1CCCC1)N=C(N)C21CCC1,95.3 ± 6
